# Reference: PubChem BioAssay (NCI)
# About 79,000 compounds went through this panel and 15% of them were active in at least one assay; those are over-represented in the sample as a whole. A number with no mark means an inactive call. Calls of active or inactive are those of the source. No stated cut-off is given here; in the data, active means growth inhibition above about 70%; inactive means the rest.
# Legend:
# [1] = NCI Yeast Anticancer Drug Screen. Data for the rad50 strain (AID 155);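 further: 0% = growth of vehicle-only cultures of the same strain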; details: S. cerevisiae rad50 strain growth inhibition, hits give high values
# Outline: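 Growth of the mutant yeast was measured after compound exposure and referenced to vehicle-treated cultures.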
# [2] = NCI Yeast Anticancer Drug Screen. Data for the mec2-1 strain (AID 157); details: S. cerevisiae mec2-1 strain, hits give high values
# Outline: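 Strain: mec2-1 (DNA repair/cell cycle alteration). Compound exposure, then growth measured; inhibition expressed relative to vehicle.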
# [3] = NCI Yeast Anticancer Drug Screen. Data for the sgs1 mgt1 strain (AID 161);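 further: 0% = growth of cultures given vehicle only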; details: S. cerevisiae sgs1 mgt1 strain, hits give high values
# Outline: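 Test agents were incubated with a DNA-repair-mutant yeast strain. Growth was then read and compared against vehicle-treated controls.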
# [4] = NCI Yeast Anticancer Drug Screen. Data for the cln2 rad14 strain (AID 165);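 further: 0% = growth equal to vehicle treated cultures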; details: S. cerevisiae cln2 rad14 strain, hits give high values
# Outline: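 Compounds are applied to the cln2 rad14 yeast strain, and growth is then compared with that of vehicle-treated cultures to give inhibition.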
# [5] = NCI Yeast Anticancer Drug Screen. Data for the bub3 strain (AID 167); details: S. cerevisiae bub3 mutant strain, hits give high values
# Outline: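 Whole-cell yeast assay. The mutant strain was incubated with compounds, and growth inhibition was determined by comparison with vehicle-treated cells.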
# [6] = NCI Yeast Anticancer Drug Screen. Data for the mlh1 rad18 strain (AID 175); details: S. cerevisiae mlh1 rad18 strain growth inhibition, hits give high values
# Outline: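 Read-out is yeast growth inhibition, calculated against vehicle-only controls. The compound was applied to a strain engineered with DNA damage repair alterations.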
# [7] = at 5.0 µM (retest, dose inferred, filed as 0.5)
# [8] = at 50.0 µM (retest, dose inferred, filed as 5.0)
SMILES,"growth inhibition [1, 7] [%]","growth inhibition [1, 8]","growth inhibition [2, 7] [%]","growth inhibition [2, 8]","growth inhibition [3, 7] [%]","growth inhibition [3, 8]","growth inhibition [4, 7] [%]","growth inhibition [4, 8]","growth inhibition [5, 7] [%]","growth inhibition [5, 8]","growth inhibition [6, 7] [%]","growth inhibition [6, 8]",growth inhibition ([1]; at 50.0 µM unless noted),growth inhibition ([2]; at 50.0 µM unless noted),growth inhibition ([3]; at 50.0 µM unless noted),growth inhibition ([4]; at 50.0 µM unless noted),growth inhibition ([5]; at 50.0 µM unless noted)
CC(=O)OC(C)C(=O)NCC(C)O (stereo unspecified),-1,3%,-2,0%,-2,9%,-1,-7%,5,7%,-33,20%,–,–,–,–,–
C/C(=N\NC(=S)N1CCC(N2CCCCC2)CC1)c1ccccn1,–,–,–,–,–,–,–,–,–,–,–,–,83.8% (active),88.1% (active),88% (active),84.8% (active),86% (active)
Oc1cc(Cl)cc2cccnc12,–,–,–,–,–,–,–,–,–,–,–,–,87.8% (active),91.5% (active),88.8% (active),91.6% (active),90% (active)
COc1cc(-c2cc(=O)c3c(O)c(OC)c(OC)c(OC)c3o2)cc(OC)c1OC,–,–,–,–,–,–,–,–,–,–,–,–,-9.45%,-2.7%,-10.8%,-10%,-20.8%
C/C(CC(C)C(=O)O)=N/NC(N)=O (stereo unspecified),0,34%,-8,5%,0,40%,-6,-2%,-1,20%,-31,43%,–,–,–,–,–
CC(C)NC(=O)N/C=C(\C#N)C(N)=O,4,70% (active),-1,21%,4,63%,2,1%,-3,20%,-39,16%,–,–,–,–,–
CC(C)C(C)(C)c1ccc(O)cc1,-34,70% (active),-2,68%,3,75% (active),2,26%,2,61%,2,74% (active),–,–,–,–,–
CCCCOC(=O)/C=C\C(=O)NC(N)=O,4,9%,-1,7%,5,18%,-3,1%,0,6%,-21,18%,–,–,–,–,–
COc1ccc(Nc2ccc3ccccc3c2)cc1,6,0%,-2,-1%,-66,50%,-4,-17%,3,72% (active),-31,-7%,–,–,–,–,–
CC(O)C(=O)NC1CCCCC1 (stereo unspecified),3,26%,1,1%,1,12%,1,3%,–,–,3,17%,–,–,–,–,–
CC(=O)O[C@H]1C(=O)[C@@]2(C)C(C(OC(=O)c3ccccc3)[C@]3(O)CC(OC(=O)[C@H](OC(=O)CCC(=O)O)C(NC(=O)c4ccccc4)c4ccccc4)C(C)=C1C3(C)C)C1(OC(C)=O)COC1C[C@@H]2OC(=O)CCC(=O)O (stereo partly specified),–,–,–,–,–,–,–,–,–,–,–,–,29.6%,-5.45%,-25.4%,-7.4%,-8.05%
N#CC(C#N)N=Nc1ccc(Cl)cc1,26,83% (active),18,73% (active),24,93% (active),1,73% (active),9,72% (active),-1,87% (active),–,–,–,–,–
CCCCCCCCCCNC(=O)CI,20,98% (active),7,99% (active),24,99% (active),10,42%,14,100% (active),8,98% (active),–,–,–,–,–
Oc1ccc(Cc2ccccc2Cl)c(O)c1,1,99% (active),-4,99% (active),-3,99% (active),1,98% (active),-1,99% (active),-22,98% (active),–,–,–,–,–
O=C(O)/C=C\C(=O)Nc1cccc2ccccc12,4,60%,-1,30%,7,88% (active),-1,8%,-1,42%,-35,25%,–,–,–,–,–
COc1cccc2c1C(=O)c1c(O)c3c(c(O)c1C2=O)C[C@@](O)(C(=O)CO)CC3OC1CC(O)C(O)C(C)O1 (stereo partly specified),–,–,–,–,–,–,–,–,–,–,–,–,72% (active),52.8%,33.2%,28.8%,63.2%

SMILES,"growth inhibition [1, 7] [%]","growth inhibition [1, 8]","growth inhibition [2, 7] [%]","growth inhibition [2, 8]","growth inhibition [3, 7] [%]","growth inhibition [3, 8]","growth inhibition [4, 7] [%]","growth inhibition [4, 8]","growth inhibition [5, 7] [%]","growth inhibition [5, 8]","growth inhibition [6, 7] [%]","growth inhibition [6, 8]",growth inhibition ([1]; at 50.0 µM unless noted),growth inhibition ([2]; at 50.0 µM unless noted),growth inhibition ([3]; at 50.0 µM unless noted),growth inhibition ([4]; at 50.0 µM unless noted),growth inhibition ([5]; at 50.0 µM unless noted)
C=CCc1cc(-c2cc(CC=C)c(O)c(CN(CC)CC)c2)cc(CN(CC)CC)c1O,–,–,–,–,–,–,–,–,–,–,–,–,-9%,-5.2%,-20%,-18%,-12.1%
N#CC(C#N)N=Nc1cc(Cl)ccc1Cl,20,93% (active),13,87% (active),16,99% (active),8,87% (active),15,96% (active),-2,92% (active),–,–,–,–,–
NN1CCOC(c2ccccc2)C1 (stereo unspecified),15,57%,11,24%,7,49%,0,4%,34,61%,-12,28%,–,–,–,–,–
O=C(Cc1ccccc1)c1ccc(O)c(Cl)c1,20,99% (active),2,99% (active),18,99% (active),12,96% (active),7,99% (active),-11,97% (active),–,–,–,–,–
CC(CC=O)CC=O,15,82% (active),3,32%,18,78% (active),3,31%,-5,-7%,16,79% (active),–,–,–,–,–
C[Si](C)(C)OC1CC(=O)OC1n1cc(F)c(=O)[nH]c1=O (stereo unspecified),–,–,–,–,–,–,–,–,–,–,–,–,56.8%,81.6% (active),75.8% (active),-1.15%,21.8%
C=C1COC(O)(C2OCOC(C3CC(=O)NC(=O)C3)C2O)C1C (stereo unspecified),–,–,–,–,–,–,–,–,–,–,–,–,88% (active),91.2% (active),91.5% (active),89.8% (active),89.2% (active)
CCC/C(=N\NC(=S)N1CCN(c2ccccn2)CC1)c1ccccn1,–,–,–,–,–,–,–,–,–,–,–,–,87.3% (active),90.3% (active),88.8% (active),80.5% (active),20.9%
Clc1ncc(Cl)c(Cl)n1,–,–,–,–,–,–,–,–,–,–,–,–,68.7%,18.6%,-46.8%,-22.5%,–
Fc1ccc([I+]c2ccc(F)cc2)cc1,12,89% (active),2,43%,24,84% (active),9,32%,33,90% (active),17,81% (active),–,–,–,–,–
Cc1nc2c(n1-c1ccc(Br)cc1)C(=O)c1ccccc1C2=O,–,–,–,–,–,–,–,–,–,–,–,–,33.9%,-17.9%,-4.4%,12.3%,-30.2%
C=C1C(=O)OC2/C=C(\COC(C)=O)CCC(OC(C)=O)C3=CC(OC3=O)C12 (stereo unspecified),–,–,–,–,–,–,–,–,–,–,–,–,-0.4%,10.4%,-22.2%,-6.5%,-30.1%
CCCCNc1ccc(Nc2ccccc2)cc1,1,95% (active),1,96% (active),14,97% (active),1,87% (active),2,97% (active),-40,94% (active),–,–,–,–,–
C/C(=N\NC(=S)N1CCN(c2ccccn2)CC1)c1cccc(C)n1,–,–,–,–,–,–,–,–,–,–,–,–,90.3% (active),92.7% (active),91.8% (active),91.3% (active),89.5% (active)
C/C(=N\NC(=S)N1CCCCCC1)c1nccnc1C,–,–,–,–,–,–,–,–,–,–,–,–,85.7% (active),90.5% (active),89.7% (active),86.5% (active),87.4% (active)
